PubChem BioAssay (Tox21)
Inconclusive results are not listed. The source made the active and inactive calls. Unless noted, the call rests on the fitted dose curve; in most records, active means well fitted curve in the direction sought with a large enough effect in the repeat runs; inconclusive means weak or mixed curves; inactive means no such curve, though single readings can be large; an effect the other way counts as inactive or inconclusive.

Legend:
[1] = molecular target: Luciferin 4-monooxygenase (Photinus pyralis) (UniProt P08659); assay: qHTS assay to identify small molecule inhibitors of firefly luciferase (AID 1224835); further: nearly all actives have a fitted effect of over 25% in size
Procedure, shortened: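 Biochemical qHTS: compounds run as interplate titrations against purified firefly enzyme, with D-luciferin and ATP each at its KM concentration. Light output recorded by CCD imaging.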

[2] = qHTS assay to identify small molecule agonists of the constitutive androstane receptor (CAR) signaling pathway - cell viability counter screen (AID 1224836); further: nearly all actives have a fitted effect of over 45% in size
Procedure, shortened: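 HepG2-CYP2B6-hCAR, 2500 cells/well, 4 h pre-incubation; cpd 15 conc + PK11195 0.75 uM final; 23 h, 37 C/5% CO2; CellTiter-Fluor, fluorescence.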

[3] = qHTS assay to identify small molecule antagonists of the constitutive androstane receptor (CAR) signaling pathway - cell viability counter screen (AID 1224837); further: nearly all actives have a fitted effect of over 45% in size
Procedure, shortened: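 Counter screen run in HepG2-CYP2B6-hCAR cells: 4 hr settle, compound titration (15 concentrations) with 50 nM CITCO, 23 hr at 37 C/5% CO2, CellTiter-Fluor fluorescence.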

[4] = molecular target: Nuclear receptor subfamily 1 group I member 3 (Homo sapiens) (UniProt Q14994); assay: qHTS assay to identify small molecule antagonists of the constitutive androstane receptor (CAR) signaling pathway (AID 1224838);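 further: HepG2 cells stably expressing hCAR with CYP2B6 luciferase reporter stimulated by CITCO; nearly all actives have a fitted effect of over 40% in size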; further: potency means the concentration at half of the fitted maximal effect
Procedure, shortened: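 Cell line: HepG2 double-stable for hCAR and CYP2B6-2.2kb reporter. Agonist: CITCO, 50 nM final. Compounds: 15 concentrations, 24 h, 37 C. Detection: ONE-Glo luminescence.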

[5] = molecular target: Nuclear receptor subfamily 1 group I member 3 (Homo sapiens) (UniProt Q14994); assay: qHTS assay to identify small molecule agonists of the constitutive androstane receptor (CAR) signaling pathway (AID 1224839);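 further: HepG2 cells stably carrying human CAR and a CYP2B6 luciferase reporter; nearly all actives have a fitted effect of over 15% in size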
Procedure, shortened: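 HepG2-CYP2B6-hCAR cells, 2500/well, 4 h pre-incubation; compounds 15 conc.; PK11195 0.75 uM final; 24 h, 37 C/5% CO2; ONE-Glo luciferase read.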

[6] = qHTS assay to identify small molecule antagonists of the estrogen related receptor signaling pathway with the pleiotropic PPARgamma coactivator (PGC) from Tox21 10K library - cell viability counter screen (AID 1224840; active means well fitted cell-killing curve with a large enough effect in the repeat runs, not every such curve was filed as active; further: nearly all actives have a fitted effect of over 40% in size)
Procedure, shortened: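 Following seeding of 2,000 PGC/ERR cells/well and 6 hours' incubation, test compounds were delivered in DMSO. The plates then sat 17.5 hours at 37 C before a fluorogenic live-cell protease reagent (CellTiter-Fluor) was read after 30 min.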

[7] = qHTS assay to identify small molecule antagonists of the estrogen related receptor signaling pathway with the pleiotropic PPARgamma coactivator (PGC) from Tox21 10K library (AID 1224841; call rule not given here; further: actives are mostly falling curves and most rising ones were filed inactive; nearly all actives have a fitted effect of over 50% in size)
Procedure, shortened: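 qHTS antagonist format: PGC/ERR cells, 2k/well, compound in DMSO by pin transfer after 6 h attachment, 18 h treatment at 37 C, One-Glo luminescence read at 30 min.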

[8] = molecular target: Thyrotropin receptor (Homo sapiens) (UniProt P16473); assay: qHTS assay to identify small molecule agonists of the thyroid stimulating hormone receptor (TSHR) signaling pathway (AID 1224843; calls by dose curve; further: nearly all actives have a fitted effect of over 45% in size)
Procedure, shortened: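 TSHR-HEK293 cells in agonist mode, 30 min room-temperature step, then cAMP measured by competitive HTRF (cAMP-d2 with anti-cAMP cryptate) after 1 h at room temperature. Tested at 15 concentrations in triplicate.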

[9] = qHTS assay to identify small molecule agonists of the hypoxia (HIF-1) signaling pathway - cell viability counter screen (AID 1224844; calls by dose curve; further: nearly all actives have a fitted effect of over 50% in size)
Procedure, shortened: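 Cells (HRE-bla ME-180, 2,000 per well) sat 5 hrs at 37C, got compound for 17 hrs, were read for CCF4-AM FRET, and were finally lysed with CellTiter-Glo for a 30 min room-temperature luminescence read.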

[10] = qHTS assay to identify small molecule agonists of H2AX (AID 1224845; active means well fitted activation curve with a large enough effect in the signal ratio in the repeat runs, not every such curve was filed as active; the % refers to the signal ratio)
Procedure, shortened: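 Wild-type CHO-K1 cells, plated overnight, exposed 3hr at 37C to 15 concentrations (0.76% DMSO final). Lysed, then HTRF anti-pH2AX (S139) cryptate and anti-H2AX-d2 antibodies, 24 hr room temperature; 665/620 nm emission read.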

[11] = qHTS assay to identify small molecule agonists of the hypoxia (HIF-1) signaling pathway (AID 1224846; active means well fitted activation curve with a large enough effect in the signal ratio in the repeat runs, not every such curve was filed as active; the % refers to the signal ratio)
Procedure, shortened: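 A low-serum medium (0.5% dialyzed FBS) holding 2,000 HRE-bla ME-180 cells per well is preincubated for 5 hrs, dosed with compounds by pintool, and kept a further 17 hrs at 37C, 5% CO2 before CCF4-AM FRET detection of beta-lactamase.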

[12] = qHTS assay to identify small molecule agonists of H2AX - cell viability counter screen (AID 1224847; calls by dose curve; further: top concentration of the series differs between compounds; nearly all actives have a fitted effect of over 30% in size)
Procedure, shortened: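 Cells plated first: CHO-K1, 1000 per well in 10% FBS medium, incubated overnight at 37C. Then 15-point compound titration added (final DMSO 0.76%) for 3 hr. Finally CellTiter-Glo added and luminescence read.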

[13] = qHTS assay to identify small molecule antagonists of the estrogen related receptor (ERR) signaling pathway from Tox21 library (AID 1224848); further: nearly all actives have a fitted effect of over 50% in size
Procedure, shortened: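 ERR reporter cell line (from NTP) seeded 2,000 cells/well, rested 6 h at 37 C/5% CO2, then pin-dosed with compounds in DMSO. After 18 h at 37 C, ONE-Glo added; luminescence read after 30 min at room temperature.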

[14] = qHTS assay to identify small molecule agonists of the estrogen related receptor (ERR) signaling pathway from Tox21 library (AID 1224849; calls by dose curve; further: nearly all actives have a fitted effect of over 15% in size); conditions: ERR reporter cell line, ONE-Glo luciferase, 18 h
Procedure, shortened: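 Screening used an NTP-provided ERR luciferase cell line. Compounds in DMSO were added 6 h after seeding and left 18 h at 37 C before a 30 min ONE-Glo step and luminescence reading.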

[15] = qHTS RealTime-Glo MT Cell Viability Assay in HepG2 cells - 24 hour (AID 1224867); further: nearly all actives have a fitted effect of over 50% in size
Procedure, shortened: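 Cell number in HepG2 cultures estimated from NanoLuc luminescence generated by metabolic reduction of a prosubstrate by living cells. The homogeneous, nonlytic format allowed repeated reads at 0, 8, 16, 24, 32 and 40 h of compound exposure.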

[16] = qHTS RealTime-Glo MT Cell Viability Assay in HEK293 cells - 32 hour (AID 1224868)
Procedure, shortened: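 Homogeneous bioluminescent viability format in HEK293 cells (600 cells/well). Following 5 h at 37 C/5% CO2, 23 nL compound was pintooled; the signal was measured repeatedly during 40 h incubation.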

[17] = A CellTox Green Cytotoxicity Assay to monitor cytotoxicity in HEK293 cells - 0 hour (AID 1224869); further: nearly all actives have a fitted effect of over 50% in size
Procedure, shortened: (§1)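 Fluorescence intensity, read at 0, 8, 16, 24, 32 and 40 h of compound treatment, reflected dye binding to DNA of dead HEK293 cells; compounds (23 nL, DMSO) were added 5 h after plating cells with reagent.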

[18] = qHTS RealTime-Glo MT Cell Viability Assay in HepG2 cells - 40 hour (AID 1224870); further: nearly all actives have a fitted effect of over 50% in size
Procedure, shortened: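 HepG2 cells (600/well) mixed with RealTime-Glo MT reagent, settled 5 h at 37 C/5% CO2 before compound addition. Nonlytic NanoLuc luminescence from viable-cell prosubstrate reduction read repeatedly during 40 h treatment at 37 C.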

[19] = A CellTox Green Cytotoxicity Assay to monitor cytotoxicity in HEK293 cells - 40 hour (AID 1224871); further: nearly all actives have a fitted effect of over 45% in size
Procedure, shortened: as §1

[20] = qHTS assay to identify small molecule agonists of the estrogen related receptor signaling pathway with the pleiotropic PPARgamma coactivator (PGC) from Tox21 10K library (AID 1224842); further: nearly all actives have a fitted effect of over 15% in size
Procedure, shortened: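 PGC/ERR reporter cell line, 2,000 cells per well, incubated 6 h at 37 C before 23 nL compound in DMSO was added. After 18 h at 37 C, One-Glo luminescence read following 30 min at room temperature.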
On the % scale 0 is the no-effect control and ±100 the full control effect.

Nuclear receptor subfamily 1 group I member 3 (Homo sapiens), sequence (Q14994 whole entry, looked up): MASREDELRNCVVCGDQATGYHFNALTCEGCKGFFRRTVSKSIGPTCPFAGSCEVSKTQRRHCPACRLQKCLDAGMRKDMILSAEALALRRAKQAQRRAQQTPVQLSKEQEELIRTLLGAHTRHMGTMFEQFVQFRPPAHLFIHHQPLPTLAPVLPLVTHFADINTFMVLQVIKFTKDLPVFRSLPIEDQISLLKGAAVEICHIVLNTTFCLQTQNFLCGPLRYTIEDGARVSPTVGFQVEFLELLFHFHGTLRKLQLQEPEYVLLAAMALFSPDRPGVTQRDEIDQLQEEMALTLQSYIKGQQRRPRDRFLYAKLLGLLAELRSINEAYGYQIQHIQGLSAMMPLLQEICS
Luciferin 4-monooxygenase (Photinus pyralis), sequence (P08659 whole entry, looked up): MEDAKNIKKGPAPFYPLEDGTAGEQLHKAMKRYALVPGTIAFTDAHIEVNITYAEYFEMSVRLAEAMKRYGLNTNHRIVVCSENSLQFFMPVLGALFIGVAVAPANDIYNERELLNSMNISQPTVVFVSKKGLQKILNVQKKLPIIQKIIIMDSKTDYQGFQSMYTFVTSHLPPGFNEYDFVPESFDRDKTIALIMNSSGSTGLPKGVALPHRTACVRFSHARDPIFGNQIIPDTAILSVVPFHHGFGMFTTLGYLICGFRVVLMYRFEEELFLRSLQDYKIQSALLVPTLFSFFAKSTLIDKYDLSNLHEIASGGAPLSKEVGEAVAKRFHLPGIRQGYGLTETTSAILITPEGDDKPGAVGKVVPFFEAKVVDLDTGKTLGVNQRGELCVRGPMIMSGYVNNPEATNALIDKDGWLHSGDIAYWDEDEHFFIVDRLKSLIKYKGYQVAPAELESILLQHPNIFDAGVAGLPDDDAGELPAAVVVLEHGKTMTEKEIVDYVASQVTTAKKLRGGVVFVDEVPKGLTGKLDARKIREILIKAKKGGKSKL
Thyrotropin receptor (Homo sapiens), sequence (P16473 whole entry, looked up): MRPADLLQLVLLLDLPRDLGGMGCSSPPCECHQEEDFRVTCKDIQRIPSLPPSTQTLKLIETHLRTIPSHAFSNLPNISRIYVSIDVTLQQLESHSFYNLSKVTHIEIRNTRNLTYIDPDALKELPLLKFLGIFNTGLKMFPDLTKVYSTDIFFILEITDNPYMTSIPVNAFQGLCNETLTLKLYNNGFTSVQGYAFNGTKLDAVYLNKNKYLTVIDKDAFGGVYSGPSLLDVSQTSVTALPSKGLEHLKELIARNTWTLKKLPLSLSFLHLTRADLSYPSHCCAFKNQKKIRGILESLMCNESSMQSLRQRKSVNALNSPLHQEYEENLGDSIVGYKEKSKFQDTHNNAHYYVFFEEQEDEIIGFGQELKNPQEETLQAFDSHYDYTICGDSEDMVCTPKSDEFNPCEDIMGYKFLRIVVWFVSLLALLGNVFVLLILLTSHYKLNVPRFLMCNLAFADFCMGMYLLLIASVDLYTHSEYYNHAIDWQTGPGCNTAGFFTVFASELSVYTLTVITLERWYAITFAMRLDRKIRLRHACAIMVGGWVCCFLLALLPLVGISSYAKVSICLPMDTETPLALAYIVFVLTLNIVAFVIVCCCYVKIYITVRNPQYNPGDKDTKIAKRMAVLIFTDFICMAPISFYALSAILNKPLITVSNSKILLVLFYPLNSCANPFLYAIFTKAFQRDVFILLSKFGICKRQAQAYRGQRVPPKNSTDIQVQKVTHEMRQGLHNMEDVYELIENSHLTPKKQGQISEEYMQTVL

CCCCCCOC(=O)C(C)CC (stereo not given)
inactive: Potency [1] | Potency [2] | Potency [3] | Potency [4] | Potency [5] | Potency [6] | Potency [7] | Potency [8] | Potency [9] | Potency [10] | Potency [11] | Potency [12] | Potency [13] | activity change, positive = activation ([14]; at 92.4 µM (top of the series)) 0.0288% | Potency [15] | Potency [16] | Potency [17] | Potency [18] | Potency [19]

CCCCCCC1CCCC(=O)O1 (stereo not given)
inactive: Potency [1] | Potency [2] | Potency [3] | Potency [4] | Potency [5] | Potency [6] | Potency [7] | Potency [8] | Potency [9] | Potency [10] | Potency [11] | Potency [13] | activity change, positive = activation ([14]; at 92.4 µM (top of the series)) 0.936% | Potency [15] | Potency [16] | Potency [18] | Potency [19]

CC1(C)CCC[C@]2(C)[C@H]3CCO[C@]3(C)CC[C@@H]12
inactive: Potency [1] | Potency [2] | Potency [3] | Potency [4] | Potency [5] | Potency [6] | Potency [7] | Potency [20] | Potency [8] | Potency [10] | Potency [12] | Potency [13] | activity change, positive = activation ([14]; at 92.4 µM (top of the series)) 5.7% | Potency [15] | Potency [16] | Potency [18]

O=C(O)c1cccc(C(F)(F)F)c1
inactive: Potency [1] | Potency [2] | Potency [3] | Potency [4] | Potency [5] | Potency [6] | Potency [7] | Potency [20] | Potency [8] | Potency [9] | Potency [10] | Potency [11] | Potency [12] | Potency [13] | activity change, positive = activation ([14]; at 92.4 µM (top of the series)) -2.71% | Potency [15] | Potency [17] | Potency [18] | Potency [19]

COc1c(C)c2c(c(O)c1C/C=C(\C)CCC(=O)OCCN1CCOCC1)C(=O)OC2
inactive: Potency [1] | Potency [2] | Potency [3] | Potency [5] | Potency [6] | Potency [7] | Potency [8] | Potency [11] | Potency [12] | Potency [13] | activity change, positive = activation ([14]; at 42.5 µM (top of the series)) -23.6% | Potency [15] | Potency [17] | Potency [18] | Potency [19]
active: Potency [4] 1060 nM

CC/C=C\CCCCCO
inactive: Potency [1] | Potency [2] | Potency [3] | Potency [4] | Potency [5] | Potency [6] | Potency [7] | Potency [8] | Potency [9] | Potency [10] | Potency [11] | Potency [12] | Potency [13] | activity change, positive = activation ([14]; at 92.4 µM (top of the series)) 4.13% | Potency [15] | Potency [17] | Potency [18] | Potency [19]

CC(=O)c1ccc(C(C)=O)cc1
inactive: Potency [1] | Potency [2] | Potency [3] | Potency [4] | Potency [5] | Potency [6] | Potency [7] | Potency [20] | Potency [8] | Potency [9] | Potency [10] | Potency [11] | Potency [12] | Potency [13] | activity change, positive = activation ([14]; at 92.4 µM (top of the series)) -2.27% | Potency [15] | Potency [16] | Potency [17] | Potency [18] | Potency [19]
